Publication PMC5540273 (PLoS ONE, 2017)

What was measured:
Conditions in all cases: concentration: 1 μM, replicates: in singlicate; n = 1
[1] = system: CDC2L2
[2] = system: T1, CDC2L5
T1 construct: gene CDK13

[3] = system: T2, CDK11
T2 construct: gene CDK19

[4] = system: CDK2
[5] = system: CDK3
[6] = system: CDK4-cyclinD1
[7] = system: CDK4-cyclinD3
[8] = system: CDK4
[9] = system: CDK5
[10] = system: CDK7
[11] = system: CDK8
[12] = system: CDK9
[13] = system: CDKL1
[14] = system: CDKL2
[15] = system: CDKL3
[16] = system: CDKL5
[17] = system: CHEK1
[18] = system: CHEK2
[19] = system: CIT
[20] = system: CLK1
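Also: KINOMEscan kinase panel screen.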

| SMILES | %Inh [1] | %Inh [2] | %Inh [3] | %Inh [4] | %Inh [5] | %Inh [6] | %Inh [7] | %Inh [8] | %Inh [9] | %Inh [10] | %Inh [11] | %Inh [12] | %Inh [13] | %Inh [14] | %Inh [15] | %Inh [16] | %Inh [17] | %Inh [18] | %Inh [19] | %Inh [20] |
| --- | --- | --- | --- | --- | --- | --- | --- | --- | --- | --- | --- | --- | --- | --- | --- | --- | --- | --- | --- | --- |
| CN1CCN(CCCNc2nccc(-c3c(-c4ccc(F)cc4)nn4cc(C(F)(F)F)ccc34)n2)CC1 [GW621581] | 0% | 0% | 0% | 0% | 0% | 0% | 0% | 0% | 0% | 0% | 19% | 0% | 0% | 21% | 0% | 0% | 10% | 0% | 71% | 21% |
| COc1ccc(Nc2nccc(NCCNC(=O)c3cc4ccccc4s3)n2)cc1 [GSK1379896] | 1% | 0% | 10% | 0% | 5% | 0% | 0% | 13% | 0% | 0% | 15% | 0% | 0% | 23% | 0% | 0% | 0% | 0% | 5% | 20% |
| O=C(Nc1cccc(Oc2ccc3nc(NC(=O)C4CC4)cn3n2)c1)c1ccccc1C(F)(F)F | 14% | 25% | 1% | 0% | 21% | 24% | 0% | 0% | 0% | 0% | 26% | 0% | 43% | 26% | 0% | 7% | 0% | 11% | 63% | 26% |
| COc1ccc(Nc2nccc(N3CCC(NC(=O)Nc4cccc(OC)c4)C3)n2)cc1 (stereo not shown) [GSK1379742] | 0% | 0% | 56% | 0% | 27% | 0% | 0% | 13% | 0% | 0% | 72% | 0% | 0% | 49% | 0% | 0% | 0% | 0% | 14% | 26% |
| COc1cccc(C2=C(Nc3ccc(Cl)c(C(=O)O)c3)C(=O)NC2=O)c1 [SB-390769] | 0% | 0% | 100% | 9% | 25% | 7% | 100% | 0% | 0% | 0% | 0% | 0% | 47% | 25% | 100% | 6% | 0% | 0% | 40% | 12% |
| COc1cccc(NC(=O)NC2CCN(c3ccnc(Nc4cc(OC)c(OC)c(OC)c4)n3)C2)c1 (stereo not shown) [GSK1379763] | 10% | 0% | 5% | 0% | 21% | 0% | 0% | 0% | 0% | 0% | 39% | 10% | 0% | 52% | 0% | 0% | 0% | 54% | 23% | 12% |
| Cn1cc(-c2ccc3c(c2)CCN3C(=O)Cc2cccc(F)c2)c2c(N)ncnc21 [GSK2603358] | 21% | 0% | 96.7% | 0% | 7% | 2% | 0% | 17% | 0% | 0% | 97.8% | 7% | 6% | 43% | 0% | 0% | 5% | 0% | 20% | 18% |
| O=C(O)C(F)(F)F.O=C(O)C(F)(F)F.O=c1[nH]ccc2nc(N[C@@H]3CCCNC3)nc(Nc3ccc(S(=O)(=O)N4CCOCC4)cc3)c12 [GSK2177277] | 17% | 0% | 0% | 88% | 88% | 98.1% | 99.8% | 62% | 90.8% | 99.6% | 0% | 17% | 64% | 45% | 0% | 42% | 100% | 74% | 76% | 76% |
| Cc1cccc(Nc2nc(N[C@H]3CCNC3)ncc2C(N)=O)c1.Cl [GSK2197149] | 74% | 0% | 0% | 0% | 0% | 0% | 1% | 0% | 0% | 52% | 0% | 7% | 12% | 7% | 0% | 0% | 52% | 71% | 76% | 51% |
| c1ccc(-c2n[nH]cc2Nc2ccnc3ccccc23)nc1 [GW694077] | 6% | 0% | 6% | 0% | 7% | 58% | 46% | 37% | 0% | 47% | 30% | 0% | 3% | 31% | 0% | 0% | 0% | 18% | 61% | 98.2% |
| Cn1cc(-c2[nH]c3cc(NC(=O)[C@H](N)C4CCCCC4)cc4c3c2C=NNC4=O)cn1 | 6% | 0% | 15% | 8% | 0% | 0% | 0% | 0% | 11% | 41% | 0% | 0% | 16% | 0% | 18% | 0% | 98.4% | 96.6% | 97.5% | 56% |
| CN(C)Cc1ccc(-c2ccc3c(Nc4ccc(Oc5ccccn5)cc4)ccnc3c2)o1 [GW567148] | 0% | 0% | 0% | 0% | 0% | 0% | 0% | 25% | 0% | 62% | 4% | 0% | 0% | 11% | 0% | 0% | 0% | 82% | 0% | 0% |
| CC(=O)Nc1nc2cnc(Nc3cc(NC(=O)c4cccc(C5(C#N)CC5)c4Cl)ccc3C)nc2s1 | 33% | 17% | 23% | 0% | 0% | 0% | 0% | 0% | 0% | 0% | 21% | 0% | 5% | 36% | 24% | 0% | 0% | 4% | 62% | 0% |
| CSc1cccc2c(-c3ccncn3)c(-c3ccc(F)cc3)nn12 [GW514786] | 17% | 0% | 8% | 11% | 9% | 13% | 0% | 15% | 0% | 2% | 37% | 0% | 6% | 31% | 0% | 3% | 81% | 0% | 79% | 18% |
| Cl.Cl.NCC(NCc1ccc(-c2ccnc3[nH]ccc23)s1)c1ccccc1 (stereo not shown) [GSK1321565] | 23% | 0% | 2% | 0% | 0% | 5% | 0% | 50% | 0% | 65% | 39% | 0% | 0% | 13% | 0% | 0% | 0% | 33% | 93% | 89% |
| CN(c1ccc(NC(=O)Nc2cc(C(F)(F)F)ccc2F)cc1)c1ccnc(Nc2ccc(S(N)(=O)=O)cc2)n1 [GW809893] | 94% | 83% | 98.8% | 99.7% | 99% | 14% | 5% | 0% | 97.1% | 95.3% | 98.9% | 93.5% | 80% | 99.9% | 99.4% | 26% | 0% | 20% | 57% | 47% |
| Cc1cccc(NC(=O)Nc2ccc(Oc3ncnc4ccn(C)c34)cc2)c1 | 0% | 0% | 77% | 0% | 2% | 0% | 0% | 0% | 15% | 0% | 72% | 0% | 11% | 5% | 0% | 0% | 0% | 0% | 0% | 2% |
| CCS(=O)(=O)c1ccc(OC)c(Nc2nccc(-c3c(-c4cccc(NC(=O)c5c(F)cccc5F)c4)nn4ncccc34)n2)c1 [GSK326180] | 15% | 0% | 11% | 0% | 7% | 0% | 12% | 0% | 0% | 0% | 16% | 0% | 6% | 15% | 0% | 0% | 10% | 0% | 8% | 40% |
| CC(C)c1nc(-c2cccc(NS(=O)(=O)c3c(F)cccc3F)c2F)c(-c2ccnc(Nc3ccc(N4CCOCC4)nc3)n2)s1 [GSK2008607] | 47% | 84% | 6% | 99.4% | 99.5% | 65% | 93.6% | 96.3% | 99.1% | 93.1% | 14% | 93% | 54% | 99.3% | 4% | 90.2% | 0% | 60% | 95.1% | 0% |
| CC(C)(C)c1ccc2nccc(Nc3cccc(O)c3)c2c1 [GW856795] | 0% | 36% | 17% | 0% | 0% | 55% | 0% | 32% | 0% | 1% | 68% | 0% | 8% | 0% | 19% | 0% | 74% | 0% | 21% | 17% |
